In PubChem BioAssay (NCATS):
Inconclusive results are not listed. The source made the active and inactive calls. Calls come from the whole dose curve; as a rule, active = well fitted curve in the direction sought with a large enough effect; inconclusive = small, poorly fitted or top-dose-only effect, or another doubt; inactive = no such curve, though single readings can be large; an effect the other way counts as inactive or inconclusive.

Assays:
[1] = qHTS to identify inhibitors of the type 1 interferon - major histocompatibility complex class I in skeletal muscle: primary screen against the NCATS Pharmaceutical Collection (AID 1347407);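 note: luminescence of HiBiT knocked into endogenous HLA-B as interferon-induced MHC class I level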
Summary of the method: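 Cells were seeded with 4 ng/ml IFN-beta, incubated 1 h, then dosed with compounds over eight 1:5 steps up to 46 uM final. After 24 h at 37 C, HiBiT lytic reagent was added and luminescence read after 10 min lysis in the dark.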

[2] = target: Protein phosphatase 1D (Homo sapiens) (UniProt O15297); experiment: RapidFire Mass Spectrometry qHTS Assay for Modulators of WT P53-Induced Phosphatase 1 (WIP1) (AID 1347424);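 note: amount of dephosphorylated VEPPL-S-QETFS peptide product formed by WIP1; series mostly up to about 63 µM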
Chain of Protein phosphatase 1D (Homo sapiens) (O15297 whole entry, looked up): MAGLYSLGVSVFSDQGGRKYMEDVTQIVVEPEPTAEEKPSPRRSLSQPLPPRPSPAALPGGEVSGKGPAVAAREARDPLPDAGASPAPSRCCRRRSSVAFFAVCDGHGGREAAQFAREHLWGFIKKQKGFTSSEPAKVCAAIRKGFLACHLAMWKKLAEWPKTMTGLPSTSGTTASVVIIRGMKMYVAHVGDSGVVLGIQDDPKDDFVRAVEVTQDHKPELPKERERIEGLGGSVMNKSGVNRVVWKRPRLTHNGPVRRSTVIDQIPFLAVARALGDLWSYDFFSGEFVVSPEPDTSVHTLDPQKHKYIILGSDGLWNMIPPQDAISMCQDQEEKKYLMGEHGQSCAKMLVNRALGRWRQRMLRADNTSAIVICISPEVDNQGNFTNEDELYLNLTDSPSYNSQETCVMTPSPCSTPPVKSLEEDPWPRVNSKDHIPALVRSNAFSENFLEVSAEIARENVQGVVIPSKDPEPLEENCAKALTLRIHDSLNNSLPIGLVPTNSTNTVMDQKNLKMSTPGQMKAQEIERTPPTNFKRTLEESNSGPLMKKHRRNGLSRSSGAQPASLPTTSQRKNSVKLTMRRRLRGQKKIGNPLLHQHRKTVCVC
Summary of the method: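 RapidFire mass spectrometry measured dephosphorylated peptide after 5 min room-temperature reaction of 2 uM VEPPL-pS-QETFS with 10 nM WIP1 (50 mM Tris-HCl pH 7.5, 30 mM MgCl2, 0.1 mM EGTA, BSA), following 1 hr compound preincubation; 1 uM isotope-labelled product standard.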

[3] = qHTS to identify inhibitors of the type 1 interferon - major histocompatibility complex class I in skeletal muscle: primary screen against the NCATS Mechanism Interrogation Plate v5.0 (MIPE) Libary (AID 1347411); note: nearly all actives have a fitted effect of over 65% in size
Summary of the method: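 IFN-beta-driven (4 ng/ml) HLA-B-HiBit expression in CRISPR-tagged C25cl48 myoblasts; compounds 11-pt, 1:3, max 46 uM, 24 hr exposure; lytic NanoLuc complementation luminescence.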

[4] = target: Protein phosphatase 1D (Homo sapiens) (UniProt O15297); experiment: Rhodamine-PBP qHTS Assay for Modulators of WT P53-Induced Phosphatase 1 (WIP1) (AID 1347425)
Summary of the method: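 The read-out is the change in Rhodamine-PBP fluorescence (f1 - f0, ex 525/em 598 nm) as Pi is released, read each minute for 11 min. Final reaction: 5 nM WIP1, 10 uM phosphopeptide VEPPL-pS-QETFS, 10 uM Rh-PBP, 50 mM Tris-HCl pH 7.5, 30 mM MgCl2. Compound was preincubated with enzyme for 1 hour at room temperature.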

[5] = qHTS for inhibitors of adenylyl cyclases using a fission yeast platform: a pilot screen against the NCATS LOPAC library (AID 1347410)
Summary of the method: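 Growth medium went into the plates first, then compounds were pinned (final up to 57 µM), then CHP2027 yeast were added. Plates were incubated overnight (18 h) at 30C in the dark, and GFP was measured by laser scanning cytometry.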

[6] = Validation qHTS assay for inhibitors of Activation Induced Cytidine Deaminase (AID): UDG Counterscreen signal (AID 1347427)
Summary of the method: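 Fluorescence at 560 nm excitation, 665 nm emission reports UDG signal after 250 mM NaOH (2x) addition and 30 min. Enzymes (AID 1 uM, UDG 2 U/mL, at 4/3x) preincubated 10 min with compound, then 4 h with 4x 250 nM DJC20/DJC23 substrate at room temperature.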

[7] = target: Single-stranded DNA cytosine deaminase (Homo sapiens) (UniProt Q9GZX7); experiment: Validation qHTS assay for inhibitors of Activation Induced Cytidine Deaminase (AID): AID signal (AID 1347429)
Chain of Single-stranded DNA cytosine deaminase (Homo sapiens) (Q9GZX7 whole entry, looked up): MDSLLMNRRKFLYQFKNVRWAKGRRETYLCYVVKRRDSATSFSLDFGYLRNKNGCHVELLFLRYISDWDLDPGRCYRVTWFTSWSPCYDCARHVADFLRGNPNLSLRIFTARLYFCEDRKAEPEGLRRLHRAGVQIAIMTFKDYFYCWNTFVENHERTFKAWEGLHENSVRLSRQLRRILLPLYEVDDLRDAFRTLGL
Summary of the method: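 Compounds (up to 114 uM final) are tested against AID plus UDG using DJC20/DJC23 FRET substrate. Reactions incubate 4 hr at room temperature, receive NaOH for 30 min, and are read at Ex 540/Em 590 nm.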

Measured: Potency

OCCOc1ccccc1
inactive: [1] | [2]

O=P1(NCCCl)OCCCN1CCCl (stereo not given)
inactive: [1] | [3] | [2] | [4]

O=[N+]([O-])c1cc([As](=O)(O)O)ccc1O
inactive: [1] | [2]

O=C(O)c1ccc2[nH]cc(CCCCN3CC=C(c4ccccc4)CC3)c2c1
inactive: [1] | [2] | [4]

O=c1[nH]c2ccccc2n1CCCN1CCC(n2c(=O)[nH]c3cc(Cl)ccc32)CC1
not listed: [1] | [4]
inactive: all other assays above

CCN(CC)CCN1C(=O)CN=C(c2ccccc2F)c2cc(Cl)ccc21
inactive: [1] | [2]

Cc1ccc(-c2nc3ccc(C)cn3c2CC(=O)N(C)C)cc1
inactive: [1] | [2] | [4]

CC[N+]1(C)CCCC(OC(=O)C(O)(c2ccccc2)c2ccccc2)C1 (stereo not given)
inactive: [1] | [2]

COC[C@H]1OC(=O)c2coc3c2[C@@]1(C)C1=C(C3=O)C2CCC(=O)[C@@]2(C)C[C@H]1OC(C)=O (stereo not given in full)
inactive: [5] | [6] | [7]

CN1CCN(C(=O)O[C@H]2c3nccnc3C(=O)N2c2ccc(Cl)cn2)CC1
inactive: [1] | [2]

Oc1ccccc1-c1ccccc1
inactive: [1] | [2] | [4]

Clc1cccc(N2CCNCC2)c1
inactive: [1] | [2]

CC1NCCOC1c1ccccc1 (stereo not given)
inactive: [1] | [2]

C=CCN1CC[C@]23c4c5ccc(O)c4O[C@H]2C(=O)CC[C@@]3(O)[C@H]1C5
inactive: [1] | [2] | [4]

COc1ccc2c(c1OC)CN1CCc3cc4c(cc3C1C2)OCO4 (stereo not given)
inactive: [1] | [2]

Fc1ccc(C(OCCN2CCN(CCCc3ccccc3)CC2)c2ccc(F)cc2)cc1
not listed: [1] | [3]
inactive: all other assays above

COc1ccc(Cc2nccc3cc(OC)c(OC)cc23)cc1OC
inactive: [1] | [2] | [4]

O=c1[nH]c2ccccc2n1C1CCN(CCCC(c2ccc(F)cc2)c2ccc(F)cc2)CC1
not listed: [1] | [3]
inactive: all other assays above

Oc1cc(Cl)ccc1Oc1ccc(Cl)cc1Cl
inactive: [1] | [2]

C[C@]12CCC(=O)C(O)=C1CC[C@@H]1[C@@H]2CC[C@]2(C)C(=O)CC[C@@H]12
not listed: [5]
inactive: all other assays above

CCC(COC(=O)c1cc(OC)c(OC)c(OC)c1)(c1ccccc1)N(C)C (stereo not given)
inactive: [1] | [2]

CC(C)NCC(O)c1ccccc1Cl (stereo not given)
inactive: [1] | [2] | [4]

CN1C(=S)CN=C(c2ccccc2)c2cc(Cl)ccc21
inactive: [1] | [2] | [4]

CCCC(C)(COC(N)=O)COC(=O)NC(C)C (stereo not given)
inactive: [1] | [2] | [6] | [7]

CCOP(=S)(OCC)Oc1cc(C)nc(C(C)C)n1
inactive: [1] | [2]
